CHX counter – counter-screen hit for Shiga toxin inhibitors, cycloheximide; cell reporter, cycloheximide protein synthesis inhibition counterscreen; max response, %; hit rate 12% among 300,000; AID 2314; in the data active = max response mostly above about 13%, no sharp cut-off; inactive = mostly below about 14%; also: read at 38.3 µM for the half of the compounds with a filed dose
Pf growth 96h – P. falciparum growth inhibition at 96 hour, primary screen for plastid delayed-death inhibitors; Potency, µM (series often up to 28.7 µM), most hits filed as inhibitors; hit rate 6.9% among 320,000; P. falciparum luciferase reporter growth, 96 h
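Cell-based qHTS: luciferase-tagged P. falciparum in erythrocytes (2% hematocrit, 0.05% parasitemia final) incubated with compounds for 96 hours, 37 C, 5% CO2; luciferase detection reagent then added and luminescence measured.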
NS1 function inh – blocks influenza NS1 protein function; Potency, µM (titrated, usually from 46.1 µM); hit rate 0.4% among 270,000; calls by dose curve; also: actives are rising curves; nearly all actives have a fitted effect of over 50% in size
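Compounds were scored for reversing the slow growth caused by influenza A NS1 in S. cerevisiae, measured by optical density at 600 nm. Assay medium contained 2% galactose at pH 6.0; NS1-free yeast of the same strain were the positive control.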
Sm TGR block – S. mansoni TGR enzyme inhibition. Q962Y6. purified TGR, DTNB reduction, TNB absorbance 405 nm. Potency, µM (titrated, usually from 114 µM), usual class: inhibitors. hit rate 3% among 360,000. AID 485364; also: nearly all actives have a fitted effect of over 60% in size
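TGR 20 nM + NADPH 100 uM (dispensed conc.), cpd preinc 15 min RT; start with NADPH (500 uM addition) then DTNB (15 mM addition). Kinetic TNB absorbance, 405 nm filter. Four-parameter Hill fit across titration.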
Shiga inhibitor – inhibitors of Shiga toxin in Vero cells; Vero cells, Shiga toxin protein synthesis inhibition reporter; inhibition, % at 38.7 µM; hit rate 9.2% among 290,000; AID 2315; in the data active = inhibition mostly above about 28%, no sharp cut-off; inactive = mostly below about 43%
Pf growth 48h – P. falciparum growth inhibition at 48 hours (one generation) | Potency, µM (highest dose often 28.7 µM), hits mostly inhibitors | hit rate 5.9% among 310,000 | P. falciparum luciferase growth in erythrocytes, 48 h
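Here the parasites carry a stable luciferase gene and grow inside erythrocytes in Albumax-based RPMI medium with compound for one erythrocytic cycle. Activity is scored as loss of luminescent signal.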
Hits are given with their value; i = inactive; ? = inconclusive; nt = not tested or not shown; [ ] = another dose, or the depositor's remark. Rows were chosen to be rich in hits. Some 21% of all compounds tested hit in one or more screens of this group. Unless noted, calls follow the shape of the dose curve; as a rule, active = well fitted curve in the direction sought with a large enough effect; inconclusive = small, poorly fitted or top-dose-only effect, or another doubt; inactive = no such curve, though single readings can be large; an effect the other way counts as inactive or inconclusive.

SMILES	CHX counter	Pf growth 96h	NS1 function inh	Sm TGR block	Shiga inhibitor	Pf growth 48h
COc1ccc(OCC(=O)Nc2ccc3c(c2)CCC3)cc1	nt	i	nt	i	nt	i
CCCCCCCN1C(N(C)C)=NC[C@@H]1Cc1ccccc1	nt	?	nt	i	nt	4.7µM
CN(Cc1ccc(C(C)(C)C)cc1)C(=O)Cc1ccc(S(=O)(=O)N2CCOCC2)s1	nt	13µM	nt	i	nt	9.3µM
Cc1ccc(C2(c3ccccc3)NC(=O)N(CC(=O)NC3(C#N)CCCC3)C2=O)cc1C (centres undefined)	nt	?	nt	i	nt	13.1µM
O=C(Nc1nnc(SCc2cccnc2)s1)C1CC(=O)N(c2ccc(F)cc2)C1 (centres undefined)	i	?	i	i	i	i
CC(C)c1ccc(NC(=O)C(c2ccc3c(c2)OCO3)N2CCN(C(=O)c3ccco3)CC2)cc1 (centres undefined)	i	i	i	i	i	?
O=C(Nc1cc(-c2ccccc2)nn1-c1ccccc1)c1ccccc1F	nt	?	nt	i	nt	?
COc1ccccc1NC(=O)c1cccc(S(=O)(=O)N2CCN(Cc3ccccc3)CC2)c1	nt	11.7µM	nt	i	nt	?
Cc1ccc(/C=C/C(=O)Nc2ccc([N+](=O)[O-])cc2)o1	36	i	i	16µM	75	i
COc1ccc(C(=O)Nc2nnc(S(=O)(=O)N3CCCc4ccccc43)s2)cc1	nt	nt	nt	i	nt	nt
CCC(C)c1ccc(C(CC)NC(=O)C2CCCO2)cc1 (centres undefined)	i	i	i	i	i	?
CC(C(=O)N1CCN(c2ccc([N+](=O)[O-])cc2)CC1)N1C(=O)C2CC=CCC2C1=O (centres undefined)	i	?	i	i	i	i
CSCCC(NC(=O)c1ccccc1Cl)C(=O)NCC(c1ccco1)N1CCCCC1 (centres undefined)	nt	7.4µM	nt	i	nt	15µM
O=C(Nc1ccc(Cl)cn1)c1cccc(F)c1	32	i	i	i	121	i
Cc1c(C(=O)N(Cc2cccc(F)c2)C2CCS(=O)(=O)C2)oc2cc(Br)ccc12 (centres undefined)	nt	nt	nt	i	nt	nt
CC1=NN(C(=O)c2c(Br)cnn2C)C(O)(C(F)(F)F)C1 (centres undefined)	i	?	i	i	i	?
O=C(N/N=C/c1cccs1)c1c[nH]c2ccccc12	62	i	i	i	81	i
CCOC(=O)N/C(N)=N/c1nc2ccccc2s1	33.7	i	i	i	66.1	i
O=C(Nc1cccc(-c2ccc(F)cc2)c1)C1CCCN(Cc2cccnc2)C1 (centres undefined)	i	i	i	i	i	?
CC(C)(C)OC(=O)N1CCC(CC2CC(c3ccccc3)=NO2)(C(=O)NCc2ccccc2)CC1 (centres undefined)	nt	?	nt	i	nt	0.26µM
CCCc1noc2c1/C(=N\O)CC(CC(C)SCC)C2 (centres undefined)	33	i	i	i	19	?
COc1cc(-c2noc(CCC(=O)NC3CCCC3)n2)cc(OC)c1OC	i	i	i	i	i	i
O=C(Cc1ccccc1)NCC(=O)N1CCN(c2ccccc2F)CC1	i	i	i	i	i	i
CCCCCCCCCCCCCC[n+]1ccc(C)cc1	nt	0.85µM	nt	nt	nt	0.85µM
O=C(NCCCc1ccncc1)C1CCC(=O)N(CCc2cccc(F)c2)C1 (centres undefined)	i	i	i	i	i	i
SMILES	CHX counter	Pf growth 96h	NS1 function inh	Sm TGR block	Shiga inhibitor	Pf growth 48h
CCc1cccc(NC(=S)Nc2cccc3ccccc23)c1	46	i	i	i	i	?
O=C1CS/C(=N/N=C2C3CC4CC(C3)CC2C4)N1	i	13µM	i	i	i	i
CCC(=O)OCn1nnc2ccccc2c1=O	i	i	nt	i	i	i
O=C(CCS(=O)(=O)c1ccccc1)N1CCN(c2ccccc2F)CC1	35.0	i	i	i	109.5	i
CCOC(=O)/C(C#N)=C/Nc1ccccc1NS(=O)(=O)c1ccc2c(c1)OCCO2	nt	11.7µM	nt	i	nt	9.28µM
NC(=O)C1CCN(C2CC(=O)N(c3ccc(F)c(Cl)c3)C2=O)CC1 (centres undefined)	i	i	i	25µM	i	i
CCc1nnc(NC(=O)C2CCCCN2S(=O)(=O)c2ccccc2)s1 (centres undefined)	i	i	nt	i	i	?
C=C(C)COc1ccc(-c2[nH]ncc2Oc2ccccc2OC)c(O)c1	i	i	i	i	i	13µM
COc1ccc(NC(=O)/C(C#N)=C\c2ccc(N3CCOCC3)o2)cc1	24	i	i	45µM	i	i
COc1cc(SC)ccc1C(=O)Nc1ccccc1	36.6	?	i	i	94.4	nt
COc1ccc(NC(=O)c2c(NCc3ccc(C)o3)sc3c2CCC(C)C3)cc1 (centres undefined)	nt	nt	nt	10µM	nt	nt
COc1ccc(-c2cn3cc([N+](=O)[O-])ccc3n2)cc1OC	41.3	i	nt	i	80.3	i
CCC(C(=O)NC1CCCCC1)n1c2ccccc2c2nc(=O)cc(C)n21 (centres undefined)	i	?	i	i	i	i
OC1OC[C@H](O)[C@@H](O)[C@H]1O (some centres undefined)	i	nt	nt	nt	i	nt
Cc1cccc(OCCCn2c(CCNC(=O)C3CCCCC3)nc3ccccc32)c1	i	nt	nt	i	i	nt
COc1ccc(-c2cc(C(=O)Nc3c(C)nn(Cc4ccc(F)cc4)c3C)no2)cc1OC	nt	nt	nt	i	nt	nt
Cc1oc2ccc(OCc3ccccc3Cl)cc2c1C(=O)O	i	?	i	i	i	i
CSc1cccc(CN2CCC(CO)(Cc3ccccc3)CC2)c1	i	?	i	i	i	?
O=C1NN(c2ccccc2)C(=O)/C1=C/c1cccs1	i	i	i	i	i	i
CCCn1c(=O)n(CC(=O)NCC2CCCO2)c(=O)c2c3c(sc21)COC(C)(C)C3 (centres undefined)	i	?	i	i	i	i
COCCn1c(C(=O)N2CCCC2)cc2c1C[C@H]1CN(C(=O)c3ccccc3)[C@@](Cc3ccc(F)cc3)(C(=O)OC)[C@@H]21	i	4.7µM	i	i	i	1.7µM
CCC(C)(C)NC(=O)CN(C(=O)CCC(=O)Nc1nccs1)c1cccc(C)c1C	i	i	i	i	i	13.1µM
Cc1ccnc(Nc2nc(-c3ccc(Cl)cc3)cs2)c1	38	i	i	i	42	i
COc1ccc(S(=O)(=O)Nc2cc(OC)cc3cccnc23)cc1	i	nt	nt	nt	i	nt
C/C(=N\NC(=O)c1cccc(C)c1)c1ccc(N2CCOCC2)cc1	i	nt	i	i	i	i
SMILES	CHX counter	Pf growth 96h	NS1 function inh	Sm TGR block	Shiga inhibitor	Pf growth 48h
COc1cccc(-c2cc(C(=O)NCCCn3ccnc3)no2)c1	23	?	i	i	103	i
COc1ccc(S(=O)(=O)N2CCN(C(=O)c3ccc(C)o3)CC2)cc1	i	?	i	i	i	?
Cc1cc(C)c(S(=O)(=O)NCc2ccccn2)c(C)c1	i	i	i	i	i	i
Cc1cc(N/N=C/c2ccc(O)cc2O)c2ccccc2n1	i	i	i	i	i	?
CC(=O)Cc1nsc(NC(=O)c2ccco2)n1	i	nt	i	45µM	i	i
CCOC(=O)c1cnn(Cc2cccc(Cl)c2)c1C	i	?	nt	i	i	13.1µM
Nc1cc2sc(-c3ccc(C(=O)O)cc3)nc2cc1Cl	26	i	i	i	31	i
Cc1ccccc1-c1nnn(Cc2ccc(-c3nn[nH]n3)cc2)n1	i	?	i	i	i	i
Cc1ccc(-n2ncc(C(=O)NCc3ccc4c(c3)OCO4)c2C2CCN(C(=O)OC(C)(C)C)CC2)c(C)c1	nt	nt	nt	i	nt	nt

Screening results from PubChem BioAssay.
